Reference: PubChem BioAssay AID1159580 (chemical genetic matrix, 2015)
Among all 5,500 compounds or so, about 2,000 (36%) were called active. Another 18% or so got no clear call; they are omitted. No stated cut-off is given here; in the data, active means normalized growth mostly below about 0.91 (no sharp cut-off); inconclusive means no clear call, values can overlap the other calls; inactive means mostly above about 0.92. This is one part of the list.

Assay: chemical genetic growth profiling, strain panel (AID 1159580);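 further: tested at 20 µM; growth read once vehicle control cultures reached saturation at 30 °C; 1 = growth at the plate median or of vehicle wells; lower values mean less growth of the strain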
Conditions: growth OD
[1] = S. cerevisiae deletion strains, locus YAL013W, strain DEP1, hits give low values
[2] = S. cerevisiae deletion strains, locus YDR150W, strain NUM1, hits give low values
[3] = S. cerevisiae deletion strains, locus YGR078C, strain PAC10, hits give low values
[4] = S. cerevisiae deletion strains, locus YHR030C, strain SLT2, hits give low values
[5] = S. cerevisiae deletion strains, locus YJL095W, strain BCK1, hits give low values
[6] = S. cerevisiae deletion strains, locus YJR075W, strain HOC1, hits give low values
[7] = S. cerevisiae deletion strains, locus YMR307W, strain GAS1, hits give low values
[8] = S. cerevisiae deletion strains, locus YNL128W, strain TEP1, hits give low values
[9] = S. cerevisiae deletion strains, locus YNL322C, strain KRE1, hits give low values
[10] = S. cerevisiae deletion strains, locus YPL055C, strain LGE1, hits give low values
[11] = S. cerevisiae deletion strains, locus YPL241C, strain CIN2, hits give low values
[12] = S. cerevisiae deletion strains, locus YAL040C, strain CLN3, hits give low values
[13] = S. cerevisiae deletion strains, locus YCL061C, strain MRC1 (second series), hits give low values
[14] = S. cerevisiae deletion strains, locus YDR363W, strain ESC2, hits give low values
[15] = S. cerevisiae deletion strains, locus YER002W, strain NOP16, hits give low values
[16] = S. cerevisiae deletion strains, locus YNL175C, strain NOP13, hits give low values
[17] = S. cerevisiae deletion strains, locus YNL197C, strain WHI3, hits give low values
[18] = S. cerevisiae deletion strains, locus YNL224C, strain SQS1, hits give low values
[19] = S. cerevisiae deletion strains, locus YOR083W, strain WHI5 (second series), hits give low values

Measured: normalized growth

CC(N)Cc1ccc(O)cc1 (configuration not stated)
inactive: [1] 1.01 | S. cerevisiae deletion strains, locus YBR021W, strain FUR4, hits give low values 1.04 | S. cerevisiae deletion strains, locus YBR229C, strain ROT2, hits give low values 1.01 | S. cerevisiae deletion strains, locus YCL029C, strain bik1, hits give low values 1.02 | S. cerevisiae deletion strains, locus YDL035C, strain GPR1, hits give low values 1.02 | S. cerevisiae deletion strains, locus YDL074C, strain BRE1, hits give low values 1 | S. cerevisiae deletion strains, locus YDL101C, strain DUN1, hits give low values 1.02 | S. cerevisiae deletion strains, locus YDL134C, strain PPH21, hits give low values 1.01 | S. cerevisiae deletion strains, locus YDL185W, strain tfp1, hits give low values 1.01 | S. cerevisiae deletion strains, locus YDL192W, strain arf1, hits give low values 1.03 | S. cerevisiae deletion strains, locus YDR101C, strain arx1, hits give low values 1.01 | [2] 1.01 | S. cerevisiae deletion strains, locus YDR162C, strain NBP2, hits give low values 1 | S. cerevisiae deletion strains, locus YDR318W, strain mcm21, hits give low values 1.03 | S. cerevisiae deletion strains, locus YDR388W, hits give low values 1.02 | S. cerevisiae deletion strains, locus YDR502C, strain sam2, hits give low values 1.01 | S. cerevisiae deletion strains, locus YEL061C, strain CIN8, hits give low values 1.02 | S. cerevisiae deletion strains, locus YER110C, hits give low values 1.02 | S. cerevisiae deletion strains, locus YER155C, strain BEM2, hits give low values 1 | S. cerevisiae deletion strains, locus YER167W, strain BCK2, hits give low values 1.03 | S. cerevisiae deletion strains, locus YGL078C, strain dbp3, hits give low values 1.02 | S. cerevisiae deletion strains, locus YGL086W, strain mad1, hits give low values 1.02 | S. cerevisiae deletion strains, locus YGL248W, strain PDE1, hits give low values 1.02 | [3] 1.01 | S. cerevisiae deletion strains, locus YGR135W, strain pre9, hits give low values 1 | S. cerevisiae deletion strains, locus YGR229C, strain SMI1, hits give low values 1.01 | S. cerevisiae deletion strains, locus YGR252W, strain gcn5, hits give low values 1.04 | [4] 1.01 | S. cerevisiae deletion strains, locus YHR079C, strain IRE1 (second series), hits give low values 1.03 | S. cerevisiae deletion strains, locus YHR094C, strain hxt1, hits give low values 1.01 | S. cerevisiae deletion strains, locus YHR129C, strain ARP1, hits give low values 1.03 | S. cerevisiae deletion strains, locus YHR200W, strain rpn10, hits give low values 1.01 | S. cerevisiae deletion strains, locus YIL066C, strain RNR3, hits give low values 1.01 | S. cerevisiae deletion strains, locus YIL073C, strain SPO22, hits give low values 1.07 | S. cerevisiae deletion strains, locus YIL125W, strain kgd1, hits give low values 1.02 | S. cerevisiae deletion strains, locus YIR030C, strain dcg1, hits give low values 1.02 | [5] 1.02 | S. cerevisiae deletion strains, locus YJL134W, strain LCB3, hits give low values 1.01 | S. cerevisiae deletion strains, locus YJL168C, strain set2, hits give low values 1.01 | S. cerevisiae deletion strains, locus YJL187C, strain SWE1 (second series), hits give low values 1.02 | S. cerevisiae deletion strains, locus YJR043C, strain POL32, hits give low values 1.06 | [6] 1.02 | S. cerevisiae deletion strains, locus YKL009W, strain mrt4, hits give low values 1.04 | S. cerevisiae deletion strains, locus YKL068W, hits give low values 1.01 | S. cerevisiae deletion strains, locus YKL085W, strain MDH1 (second series), hits give low values 1.02 | S. cerevisiae deletion strains, locus YKL085W, strain MDH1, hits give low values 1.02 | S. cerevisiae deletion strains, locus YKL190W, strain CNB1, hits give low values 1.01 | S. cerevisiae deletion strains, locus YKR001C, strain vps1, hits give low values 1.04 | S. cerevisiae deletion strains, locus YLR039C, strain RIC1, hits give low values 1.05 | S. cerevisiae deletion strains, locus YLR058C, strain SHM2, hits give low values 1.02 | S. cerevisiae deletion strains, locus YLR102C, strain apc9, hits give low values 1.02 | S. cerevisiae deletion strains, locus YLR262C, strain YPT6, hits give low values 1.01 | S. cerevisiae deletion strains, locus YLR268W, strain sec22, hits give low values 1.01 | S. cerevisiae deletion strains, locus YLR330W, strain CHS5, hits give low values 1.01 | S. cerevisiae deletion strains, locus YLR342W, strain FKS1 (second series), hits give low values 1.08 | S. cerevisiae deletion strains, locus YLR371W, strain rom2, hits give low values 1.02 | S. cerevisiae deletion strains, locus YLR418C, strain cdc73, hits give low values 0.995 | S. cerevisiae deletion strains, locus YML016C, strain PPZ1, hits give low values 1.02 | S. cerevisiae deletion strains, locus YML032C, strain rad52, hits give low values 1.04 | S. cerevisiae deletion strains, locus YML124C, strain tub3, hits give low values 1.01 | S. cerevisiae deletion strains, locus YMR078C, strain ctf18, hits give low values 1.03 | S. cerevisiae deletion strains, locus YMR223W, strain ubp8, hits give low values 1.03 | S. cerevisiae deletion strains, locus YMR263W, strain SAP30, hits give low values 1.01 | [7] 1.08 | S. cerevisiae deletion strains, locus YNL067W, strain RPL9B, hits give low values 1.01 | [8] 0.99 | S. cerevisiae deletion strains, locus YNL153C, strain GIM3, hits give low values 1.01 | S. cerevisiae deletion strains, locus YNL233W, strain BNI4, hits give low values 1.02 | S. cerevisiae deletion strains, locus YNL250W, strain rad50, hits give low values 1.01 | S. cerevisiae deletion strains, locus YNL271C, strain bni1, hits give low values 1.02 | S. cerevisiae deletion strains, locus YNL298W, strain CLA4, hits give low values 1.03 | S. cerevisiae deletion strains, locus YNL307C, strain MCK1, hits give low values 1.03 | [9] 1.01 | S. cerevisiae deletion strains, locus YNR052C, strain pop2, hits give low values 1.01 | S. cerevisiae deletion strains, locus YOL006C, strain TOP1, hits give low values 1.07 | S. cerevisiae deletion strains, locus YOL012C, strain htz1 1.46 | S. cerevisiae deletion strains, locus YOL147C, strain pex11, hits give low values 1.02 | S. cerevisiae deletion strains, locus YOR061W, strain CKA2, hits give low values 1.01 | S. cerevisiae deletion strains, locus YOR069W, strain VPS5, hits give low values 1.02 | S. cerevisiae deletion strains, locus YOR136W, strain idh2, hits give low values 1.01 | S. cerevisiae deletion strains, locus YOR144C, strain elg1, hits give low values 1.01 | S. cerevisiae deletion strains, locus YOR184W, strain ser1, hits give low values 1.04 | S. cerevisiae deletion strains, locus YOR316C, strain cot1, hits give low values 1.02 | [10] 0.982 | [11] 1.01 | S. cerevisiae deletion strains, locus YPR119W, strain clb2, hits give low values 1.01 | S. cerevisiae deletion strains, locus YPR141C, strain kar3, hits give low values 1.02 | S. cerevisiae deletion strains, locus YPR163C, strain tif3, hits give low values 1.02 | S. cerevisiae deletion strains, locus YPR167C, strain met16, hits give low values 1.02 | S. cerevisiae deletion strains, strain wtn01, hits give low values 1.01 | S. cerevisiae strains, strain wild type, hits give low values 1.01

CNCCc1c[nH]c2ccc(O)cc12
inactive: [12] 1.01 | [13] 1.01 | [2] 0.994 | [14] 1.01 | [15] 1.01 | [3] 1.02 | [7] 1 | [8] 1 | [16] 1.01 | [17] 1.02 | [18] 1.01 | [9] 1.02 | [19] 1.01 | [10] 1.01 | [11] 1

CCCCc1ccc(C(=O)O)nc1
inactive: [1] 1.02 | [12] 0.992 | [13] 1 | [14] 1.02 | [15] 1.05 | [3] 1 | [6] 1.07 | [16] 0.988 | [17] 1.01 | [18] 0.979 | [9] 1.02 | [19] 1.05 | [10] 1.03

NCCc1c[nH]c2ccc(O)cc12
inactive: [1] 1.02 | [12] 0.969 | [13] 1.01 | [14] 1.01 | [15] 1.01 | [4] 1.02 | S. cerevisiae deletion strains, locus YHR079C, strain IRE1, hits give low values 1.02 | [5] 1.01 | S. cerevisiae deletion strains, locus YJR066W, strain TOR1, hits give low values 0.942 | S. cerevisiae deletion strains, locus YLR113W, strain HOG1, hits give low values 0.991 | [7] 1.03 | [16] 1.01 | S. cerevisiae deletion strains, locus YNL183C, strain NPR1, hits give low values 0.949 | [17] 1 | [18] 1.01 | [19] 1.04 | S. cerevisiae deletion strains, locus YOR231W, strain MKK1, hits give low values 1.02 | S. cerevisiae deletion strains, locus YPL256C, strain CLN2, hits give low values 1.01
